Screening results (PubChem BioAssay)
LmPK inh: qHTS Assay for Inhibitors of Leishmania Mexicana Pyruvate Kinase (LmPK) | purified LmPK, Kinase-Glo ATP luminescence, 1 h | AID 1721, 2009 | Potency, µM (top dose mostly 57.5 µM), for inactives: top-dose activity change, negative = inhibition, hits mostly inhibitors | actives 0.37% (n = 290,000); also: potency is read from the fitted curve at half-maximal effect; % is scaled to controls: 0 for no effect and ±100 for the full control effect
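0.1 nM LmPK, 0.5 mM PEP, 0.1 mM ADP; 50 mM imidazole pH 7.2, 7 mM MgCl2, 50 mM KCl; 1 h RT. Kinase-Glo luminescence readout, normalized to no-enzyme (full inhibition) and uninhibited wells.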
Tb PYK inh: qHTS of Trypanosoma Brucei Inhibitors | pyruvate kinase (Trypanosoma brucei), Q57TT1 | TbPYK enzyme, Kinase-Glo Plus ATP luminescence, 45 min | Potency, µM (highest dose often 76.8 µM), without a hit: at the highest dose activity, negative = inhibition, hits mostly inhibitors | actives 0.12% (n = 410,000) | AID 624173, 2012; also: potency is read from the fitted curve at half-maximal effect; % is scaled to controls: 0 for no effect and ±100 for the full control effect; nearly all actives have a fitted effect of over 50% in size
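Enzyme and substrate buffer are dispensed first and compound is pin-transferred. ADP at 130 uM final then starts the reaction, which runs 45 min at room temperature. Detection reagent is added for 10 min before luminescence is imaged.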
CHX counter: Cycloheximide Counterscreen for Small Molecule Inhibitors of Shiga Toxin; cell reporter, cycloheximide protein synthesis inhibition counterscreen; max response, %; actives 12% (n = 300,000); in the data active = max response mostly above about 13%, no sharp cut-off; inactive = mostly below about 14%; also: read at 38.3 µM for the half of the compounds with a filed dose; 0% is about no effect
Shiga toxin inh: A qHTS for Small Molecule Inhibitors of Shiga Toxin | AID 2315, 2010 | Vero cells, Shiga toxin protein synthesis inhibition reporter | actives 9.2% (n = 290,000) | inhibition, % at 38.7 µM; in the data active = inhibition mostly above about 28%, no sharp cut-off; inactive = mostly below about 43%; also: 0% is about no effect
RE007 growth inh: qHTS Assay for Inhibitors of the HIV-1 protein Vpr. S. pombe RE007 Vpr strain, BacTiter-Glo ATP luminescence, 24 h. Potency, µM (top dose mostly 92.2 µM), for the others: top-dose activity change, negative = less growth, most hits filed as inhibitors. actives 0.21% (n = 360,000); active = well fitted falling curve with a large enough effect; inconclusive = small, poorly fitted or top-dose-only effect; inactive = no such curve, though single readings can be large or run the other way; also: potency is read from the fitted curve at half-maximal effect; % is scaled to controls: 0 for no effect and ±100 for the full control effect; nearly all actives have a fitted effect of over 50% in size
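Fission yeast RE007 carrying one integrated HIV-1 vpr copy, seeded at OD 0.01 in PMG+AL medium with 23 nL pinned compound. Grown 24 h at 30 degrees; viability read by BacTiter-Glo luminescence after 5 min.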
Giardia FBPA inh: qHTS Assay for Inhibitors of Fructose-1,6-bisphosphate Aldolase from Giardia Lamblia; A8B2U2; purified Giardia FBPA; Potency, µM (series often up to 59.6 µM), for the others: top-dose activity, negative = inhibition, actives largely listed as inhibitors; actives 0.71% (n = 290,000); also: potency is read from the fitted curve at half-maximal effect; % is scaled to controls: 0 for no effect and ±100 for the full control effect; nearly all actives have a fitted effect of over 55% in size
Target sequence (A8B2U2 whole entry, looked up): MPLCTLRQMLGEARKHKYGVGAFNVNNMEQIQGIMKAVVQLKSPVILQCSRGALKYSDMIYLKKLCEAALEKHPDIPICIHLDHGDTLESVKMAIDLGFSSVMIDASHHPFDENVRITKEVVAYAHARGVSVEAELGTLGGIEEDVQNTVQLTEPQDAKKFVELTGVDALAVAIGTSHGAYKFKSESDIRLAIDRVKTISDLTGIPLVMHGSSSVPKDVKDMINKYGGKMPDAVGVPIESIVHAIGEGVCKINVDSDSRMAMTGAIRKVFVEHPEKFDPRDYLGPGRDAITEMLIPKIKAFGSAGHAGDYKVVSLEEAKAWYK
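Giardia FBPA (40 nM reagent) was preincubated 10 min at RT with compound (up to 57.5 uM final), then substrate plus GAPDH/TPI/NAD/arsenate coupling system with diaphorase/resazurin was added; resorufin fluorescence (525/598 nm) was read after 20 min.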
Numbers without * were called inactive; u = inconclusive; x = not tested or not shown; [ ] = dose if it differs, or a comment. Many of the other results were omitted from the sample, so hits are more common in it than they were. Unless noted, calls follow the shape of the dose curve; as a rule, active = well fitted curve in the direction sought with a large enough effect; inconclusive = small, poorly fitted or top-dose-only effect, or another doubt; inactive = no such curve, though single readings can be large; an effect the other way counts as inactive or inconclusive.

SMILES	LmPK inh	Tb PYK inh	CHX counter	Shiga toxin inh	RE007 growth inh	Giardia FBPA inh
Cc1ccc(C(=O)Nc2nc(C)c(C(=O)Nc3ccc4c(c3)CCC4)s2)cc1	-4%	-10%	45*	48*	-4%	-1%
CCCCN1C(=O)C(=O)NC[C@@H]1Cc1ccc(O)cc1	x	-10%	x	x	6%	x
COc1ccc(C(=O)c2oc3ccc(OC)cc3c2N)cc1	1%	3%	29*	70*	-3%	-7%
CC(=O)N1CCC(C(=O)OCc2ccccc2F)(c2ccccc2)CC1	-3%	0%	-2	36	10%	4%
O=C(C[C@@H]1C/C=C\C[C@@H](Cc2ccc(F)cc2)C(=O)OCCNC1=O)N[C@H](CO)Cc1ccccc1	x	6%	x	x	-7%	x
Cc1nc2ccc(NC(=O)NCc3ccco3)cc2s1	-4%	-2%	43*	56*	-3%	-2%
CCc1ccc(O)c(N=Cc2ccccc2O)c1	-5%	-8%	15*	71*	-16%	-18%
COc1ccc(OC)c(-n2c(C)ccc2-c2ccc(S(C)(=O)=O)cc2)c1	5%	1%	5	-3	-9%	u
Cc1ccc(NC(=O)Nc2ccc3c(c2)CCC3)c(C)c1	2%	-4%	6	1	0%	x
O=C(CCn1c(=O)sc2ccccc21)Nc1nccs1	13%	-1%	33*	40	-6%	1%
O=C1CCC(C(=O)N2CCCC2)CN1CCc1cccc(F)c1 (stereo not drawn)	3%	0%	14	-8	-22%	-10%
Cc1ccc(OC(=O)c2ccc(C)c(C)c2)cn1	-4%	3%	34*	52*	-24%	3%
COc1cccc2cc(C(=O)NC(C)C3CCCO3)c(=O)oc12 (stereo not drawn)	3%	-15%	45*	63*	-3%	2%
O=C(COC(=O)c1ccccc1)NCC1COc2ccccc2O1 (stereo not drawn)	x	9%	x	x	-14%	x
NC(=O)c1ccccc1N/C=C/C(=O)c1ccc(Cl)cc1	u	-11%	52*	49*	-6%	0%
COc1ccccc1NC=C1C(=O)OC2(CCCCC2)OC1=O	1%	3%	31*	80	-10%	0%
Cc1ccc(S(=O)(=O)c2nnn(-c3cccc(F)c3)c2N)cc1	9%[11.5 µM]	0%	-5	19	-2%	-1%
COc1cccc(N=Nc2ccc3ccccc3c2O)c1	-6%	-19%	40*	58*	-7%	u
CCCOC(=O)CCn1c(=S)oc2ccccc21	2%	-1%	39*	76*	7%	2%
CC(C)CN1CCCC2(CCN(C(=O)c3cnccn3)CC2)C1	x	-3%	x	x	x	2%
COc1ccccc1/C=C/C(=O)N1CCN(S(=O)(=O)c2cccs2)CC1	x	0%	x	x	4%	x
Nc1ccccc1SCC(=O)N1CCc2ccccc21	3%	-9%	41*	67	-11%	-4%
Cc1cc(-c2nnc(CCC(=O)NC(C)(C)C34CC5CC(CC(C5)C3)C4)o2)no1	x	-6%	x	x	13%	x
CC(C)CC(=O)OCc1cn(-c2ccccc2)nn1	0%	1%	23*	53*	2%	4%
Cc1nn(-c2ccccc2)c(Cl)c1/C=N\NC(=O)c1cncc(Br)c1	1%	-4%	-7	-9	10%	6%
COc1cccc(N2CC(NC(=O)C3CC3)CC2=O)c1 (stereo not drawn)	x	-3%	x	x	x	x
